An excerpt weighted towards active compounds, which were near 2% of everything screened.
ABHD5-PLIN5 inh: inhibitors of human ABHD5-perilipin-5 interaction; Split G. princeps luciferase complementation, luminescence, 4 h; inhibition, % at 4 µM; Q00G26+Q8WTS1; AID 602281; 360,000 tested, 0.78% active;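 active = inhibition above the mean inhibition across every tested compound plus 3 SD, cut at about 22% in these data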
Granule exo inh: blocks lytic granule exocytosis; TALL-104 LAMP-1 surface exposure, flow cytometry; cells stimulated with thapsigargin and PMA; inhibition, % at 10 µM; 360,000 tested, 0.66% active; AID 651702;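 active = inhibition above about 55%, limit read from the data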
NOD2 RIPK2 PPI: inhibitors of human NOD2-RIPK2 interaction; O43353; CHO BLA complementation NOD2-RIPK2, CCF4 ratio; inhibition, % at 4.98 µM; 360,000 tested, 0.38% active; in the data active = inhibition above about 21%
Target sequence (O43353 whole entry, looked up): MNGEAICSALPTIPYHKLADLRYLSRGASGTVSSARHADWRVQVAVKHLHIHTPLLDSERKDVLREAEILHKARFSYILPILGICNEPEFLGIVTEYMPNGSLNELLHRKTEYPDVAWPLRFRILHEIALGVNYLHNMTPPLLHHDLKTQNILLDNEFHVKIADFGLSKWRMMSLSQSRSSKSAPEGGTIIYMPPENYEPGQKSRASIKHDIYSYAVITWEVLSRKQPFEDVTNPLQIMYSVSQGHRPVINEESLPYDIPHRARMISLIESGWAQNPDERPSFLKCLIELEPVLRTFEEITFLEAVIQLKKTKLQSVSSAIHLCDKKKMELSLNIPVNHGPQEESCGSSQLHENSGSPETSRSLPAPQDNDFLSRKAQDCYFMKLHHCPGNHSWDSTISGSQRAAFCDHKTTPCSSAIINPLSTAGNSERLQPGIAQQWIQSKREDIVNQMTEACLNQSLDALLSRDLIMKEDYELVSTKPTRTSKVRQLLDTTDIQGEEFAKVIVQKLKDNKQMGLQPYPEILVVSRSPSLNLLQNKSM
TLR4-MyD88 BLA: TLR4-MyD88 interaction inhibition in cells; inhibition, % at 8.4 µM; AID 861; HeLa CL3-4 TLR4/MyD88 BLA complementation, FRET ratio; O00206+Q99836; 200,000 tested, 0.18% active; in the data active = inhibition above about 25%
B2AR ag: agonists of human beta-2 adrenergic receptor inducing internalization. P07550. Am2.2-beta2AR cells, FAP receptor internalization, flow cytometry. response, % (no concentration beside the values). 340,000 tested, 0.43% active. AID 504454;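 active = response above a set limit, near 3 SD of response in nonfluorescent compounds, cut at about 42% in these data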
TLR9-MyD88 inh: blocks human TLR9 binding to MyD88. 340,000 tested, 0.21% active. Q9NR96+Q99836. CHO BLA complementation TLR9-MyD88, CCF4 FRET ratio. AID 504734. inhibition, % at 4.98 µM;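 active = inhibition above the mean over all tested compounds plus 3 SD, cut at about 21% in these data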
NOD2-RIPK2 conf: confirmation of human NOD2-RIPK2 interaction inhibitors; CHO cells, NOD2-RIPK2 BLA complementation, CCF4 FRET; inhibition, % at 4.98 µM; 1,200 tested, 70% active; shares compounds with NOD2 RIPK2 PPI;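 active = mean inhibition across replicates above a set limit taken from the earlier primary screen, cut at about 21% in these data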
BLA counter: counter-screen for NOD2-RIPK2 interaction inhibitors: BLA reporter | 1,200 tested, 57% active | CHO BLA reporter, CCF4 FRET ratio, counterscreen | shares compounds with NOD2 RIPK2 PPI | AID 624371 | inhibition, % at 4.98 µM;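 active = mean inhibition above the low-control mean inhibition plus three low-control SD, cut at about 11% in these data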
Of the large screens only hits and unclear results are named; the others gave an inactive call (follow-up assays come after a bar, where shown).

COC(=O)c1ccc(N2C(c3cc(OC)cc(OC)c3)=Cc3ccc(-c4ccc(C(N)=O)cc4)cc3C2CC(=O)C2CC2)cc1 (configuration not stated)	NOD2 RIPK2 PPI 34 (no result: TLR4-MyD88 BLA, B2AR ag, TLR9-MyD88 inh) | NOD2-RIPK2 conf 36 | BLA counter 59
O=C(Nc1ccc(S(=O)(=O)N2CCOCC2)cc1)c1ccc([N+](=O)[O-])o1	none (no result: TLR4-MyD88 BLA)
Cc1cc(C)n2nc(C(=O)OCC(=O)Nc3ccc(C)c(S(=O)(=O)N(C)C)c3)nc2n1	none (no result: TLR4-MyD88 BLA)
COc1ccc(C2CCCCCN2C(=O)C2CCN(S(=O)(=O)c3ccc(C)cc3)CC2)cc1 (configuration not stated)	none (no result: TLR4-MyD88 BLA, B2AR ag)
Cn1cnc(S(=O)(=O)N2CCCCC2c2cc(C(=O)NCc3ccc(Cl)c(Cl)c3)no2)c1 (configuration not stated)	none (no result: TLR4-MyD88 BLA, B2AR ag, TLR9-MyD88 inh)
COc1ccc(CCNC(=O)C/C(C)=N/NC(=O)c2ccc([N+](=O)[O-])cc2Cl)cc1OC	NOD2 RIPK2 PPI 46 (no result: TLR4-MyD88 BLA) | NOD2-RIPK2 conf inactive | BLA counter inactive
COc1ccc(C=NNc2ccc([N+](=O)[O-])cc2S(=O)(=O)Nc2ccccc2C(=O)O)cc1OC	NOD2 RIPK2 PPI 27 (no result: TLR4-MyD88 BLA) | NOD2-RIPK2 conf 36 | BLA counter 36
COC(=O)c1sccc1S(=O)(=O)Nc1ccc(C(O)(C(F)(F)F)C(F)(F)F)cc1	none (no result: TLR4-MyD88 BLA, B2AR ag, TLR9-MyD88 inh)
O=C(CN1C(=O)c2ccccc2S1(=O)=O)NCCSCc1cccc(Cl)c1	NOD2 RIPK2 PPI 29 (no result: TLR4-MyD88 BLA) | NOD2-RIPK2 conf inactive | BLA counter inactive
O=c1ccc2cc(O)c(O)cc2o1	NOD2 RIPK2 PPI 23 | NOD2-RIPK2 conf 23 | BLA counter 37
O=C(NCc1ccccc1CN1CCCC1)c1cccc(N2CCCC2=O)c1	none (no result: TLR4-MyD88 BLA)
Nc1ncnc2c1ncn2[C@@H]1O[C@H](C(=O)N[C@H](CO)Cc2ccc(O)cc2)[C@@H](O)[C@H]1O	none (no result: TLR4-MyD88 BLA, B2AR ag, TLR9-MyD88 inh)
CCCCc1c(-c2cccc(Br)c2)ncn1CCc1ccccc1OC	none (no result: TLR4-MyD88 BLA, B2AR ag, TLR9-MyD88 inh)
COCCN(C(=O)COC(=O)CCC1CCCCC1)c1c(N)n(Cc2ccccc2)c(=O)[nH]c1=O	NOD2 RIPK2 PPI 28 (no result: TLR4-MyD88 BLA, B2AR ag) | NOD2-RIPK2 conf inactive | BLA counter inactive
O=C(Nc1ccc2c(c1)OCO2)c1cc(C2CCCCN2S(=O)(=O)c2ccccc2)on1 (configuration not stated)	none (no result: TLR4-MyD88 BLA, B2AR ag, TLR9-MyD88 inh)
NC(=O)c1ncn([C@@H]2O[C@H](CNCc3cc(Cl)ccc3OCc3ccc(Cl)cc3)[C@@H](O)[C@H]2O)n1	none (no result: TLR4-MyD88 BLA)
Cc1cccc(-c2cnc(C(O)c3ccc(Cl)cc3C)[nH]2)c1 (configuration not stated)	Granule exo inh inconclusive (no result: TLR4-MyD88 BLA, B2AR ag, TLR9-MyD88 inh)
COc1ccc(OCCCC(=O)OCC(=O)N2CCN(S(=O)(=O)c3ccc(C)cc3C)CC2)cc1	none (no result: TLR4-MyD88 BLA)
CC(=O)Nc1cccc(S(C)(=O)=O)c1	NOD2 RIPK2 PPI 21 | NOD2-RIPK2 conf inactive | BLA counter inactive
CCCCNC(=O)C(C)N(CCN(C)C)C(=O)CCCN1C(=O)NC(c2ccc([N+](=O)[O-])cc2)C(C(=O)OCc2ccccc2)=C1C (configuration not stated)	NOD2 RIPK2 PPI 22 (no result: TLR4-MyD88 BLA) | NOD2-RIPK2 conf inactive | BLA counter inactive
Cc1ccc(-c2noc(CCC(=O)NCCCN3CCN(c4cccc(Cl)c4)CC3)n2)cc1	NOD2 RIPK2 PPI 29 | NOD2-RIPK2 conf inactive | BLA counter inactive
Cc1ccsc1C(=O)OCC(=O)NC1CC1	none (no result: TLR4-MyD88 BLA)
CCc1ccc(C(=O)Cn2ncc(Cl)c(Cl)c2=O)cc1	NOD2 RIPK2 PPI 34 | NOD2-RIPK2 conf 40 | BLA counter inactive
Cn1c(SCC(=O)N/N=C/C=C/c2ccccc2[N+](=O)[O-])nc2ccccc21	none
CC(C)c1ccc(NC(=O)COC(=O)Cn2cnc3c2c(=O)n(C)c(=O)n3C)cc1	none (no result: TLR4-MyD88 BLA, B2AR ag)
O=C1C(Cl)=C(Nc2ccc3cn[nH]c3c2)C(=O)c2ccccc21	ABHD5-PLIN5 inh 29, NOD2 RIPK2 PPI 91, B2AR ag 104 (no result: TLR4-MyD88 BLA) | NOD2-RIPK2 conf 79 | BLA counter 28
O=C1/C(=C/c2ccc(Br)cc2)Oc2cc(O)ccc21	NOD2 RIPK2 PPI 25 (no result: TLR4-MyD88 BLA) | NOD2-RIPK2 conf 37 | BLA counter 42
CCOc1ccc(CCN2C(=O)C(=O)N([C@@H](Cc3ccccc3)CN3CCC[C@H]3CN3C(=O)C(=O)NC[C@@H]3CC(C)C)C[C@@H]2Cc2ccc(O)cc2)cc1	none (no result: TLR4-MyD88 BLA, B2AR ag, TLR9-MyD88 inh)
CCN1C(=O)c2cccc3c(S(=O)(=O)N4CCC(C)CC4)ccc1c23	NOD2 RIPK2 PPI 23 (no result: TLR4-MyD88 BLA) | NOD2-RIPK2 conf 22 | BLA counter 25
Cc1cc(OCC(=O)Nc2cccc(S(=O)(=O)NC3=NCCCCC3)c2)ccc1Cl	NOD2 RIPK2 PPI 40 | NOD2-RIPK2 conf inactive | BLA counter inactive
CCOC(=O)C1=C(c2ccccc2)N=c2s/c(=C\c3ccc(O)cc3)c(=O)n2C1c1cccs1 (configuration not stated)	NOD2 RIPK2 PPI 25 | NOD2-RIPK2 conf 31 | BLA counter 42
CCOC(=O)N(C)C[C@@H]1OCc2cnnn2CCCC(=O)N([C@H](C)CO)C[C@H]1C	none (no result: TLR4-MyD88 BLA, B2AR ag)
CCN1CCN(c2ccc(NC(=O)COc3ccc([N+](=O)[O-])cc3)cc2)CC1	NOD2 RIPK2 PPI 21 (no result: TLR4-MyD88 BLA) | NOD2-RIPK2 conf inactive | BLA counter inactive
COc1ccccc1OCCn1cc(/C=C(\C#N)C(=O)NCc2cccs2)c2ccccc21	NOD2 RIPK2 PPI 29 | NOD2-RIPK2 conf inactive | BLA counter inactive
Cc1cccc(NS(=O)(=O)c2cc([N+](=O)[O-])ccc2C)n1	NOD2 RIPK2 PPI 42 | NOD2-RIPK2 conf inactive | BLA counter inactive
CC(=O)N1CCN(c2ccc(NC(=O)c3ccc([N+](=O)[O-])o3)cc2Cl)CC1	NOD2 RIPK2 PPI 28 (no result: TLR4-MyD88 BLA) | NOD2-RIPK2 conf 27 | BLA counter inactive
CCOc1ccc(S(=O)(=O)N2CCC(C(=O)Nc3ccccc3N3CCCC3)CC2)cc1	none (no result: TLR4-MyD88 BLA, B2AR ag)
O=C(NCc1ccc(Cl)cc1)c1cccc2c1C(=O)N(CC1CCCO1)C2 (configuration not stated)	NOD2 RIPK2 PPI 39 (no result: TLR4-MyD88 BLA) | NOD2-RIPK2 conf inactive | BLA counter inactive
O=C(Nc1ccc(Cc2ccncc2)cc1)c1ccc([N+](=O)[O-])o1	NOD2 RIPK2 PPI 21 (no result: TLR4-MyD88 BLA) | NOD2-RIPK2 conf 32 | BLA counter 16
C=C1CC(Cn2cc(Br)c(=O)[nH]c2=O)(c2ccc(-c3ccccc3)cc2)OC1=O (configuration not stated)	ABHD5-PLIN5 inh 54, NOD2 RIPK2 PPI 79, B2AR ag 51 (no result: TLR4-MyD88 BLA) | NOD2-RIPK2 conf 71 | BLA counter inactive
COc1ccc(C(O)c2ncc(-c3ccccc3Cl)[nH]2)cc1F (configuration not stated)	none (no result: TLR4-MyD88 BLA, B2AR ag, TLR9-MyD88 inh)
CC(C)(C)c1ccc(/C=C2\Oc3cc(O)ccc3C2=O)cc1	NOD2 RIPK2 PPI 24 (no result: TLR4-MyD88 BLA) | NOD2-RIPK2 conf 27 | BLA counter 45
CC(C)[C@@H]1Cc2[nH]c(=O)[nH]c(=O)c2[C@H](c2ccc(F)cc2)O1	none (no result: TLR4-MyD88 BLA, B2AR ag, TLR9-MyD88 inh)
